In PubChem BioAssay (NCI) one finds growth data, which are given here for eight compounds.

This is part of a sample that, as a whole, favours compounds with a hit. Of some 83,000 tested, about 20% had one in any assay.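 Cells were grown in 96-well plates and exposed to the test compound at a single concentration for 48 hours; results are reported as percent growth, with values below 10 considered active.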 A number with no mark means an inactive call. The source made the active and inactive calls.

Test systems include HCT-15 colon; HT29 colon; SNB-75 CNS; SNB-19 CNS; U251 CNS; PC-3 prostate; SK-MEL-5 melanoma; UACC-62 melanoma; LOX IMVI melanoma; SK-MEL-28 melanoma; SK-MEL-2 melanoma; EKVX NSCLC; SN12C renal; UO-31 renal; TK-10 renal; ACHN renal; CAKI-1 renal; A498 renal; CCRF-CEM leukemia; MOLT-4 leukemia.
Common to all, as to assay: NCI-60 one-dose screen, 48 h (100 = growth as untreated, 0 = no growth, -100 = all killed)
Details in all cases: 10 µM unless noted

Turning to `CCOC(=O)N1CCN(S(=O)(=O)c2oc(-c3ccc(Cl)cc3)nc2C#N)CC1`, the growth in the assay with HCT-15 colon is -8.32% (active); with HT29 colon it was 79.3%; in the assay on SNB-75 CNS it was 87.9%; with SNB-19 CNS it was 98.3%; in the assay with U251 CNS it was 95.9%; with PC-3 prostate it was 93%. Further, the growth with SK-MEL-5 melanoma is 97.4%; with UACC-62 melanoma it was 98.8%; in the assay with LOX IMVI melanoma, 10.8%; with SK-MEL-28 melanoma it was 105%; in the assay with SK-MEL-2 melanoma it was 83.8%; in the assay on EKVX NSCLC, 101%. Further, the growth in the assay on SN12C renal is 92.6%; with UO-31 renal it was 81.5%; in the assay with TK-10 renal, -27% (active); with ACHN renal, 76.1%; in the assay with CAKI-1 renal, 101%; in the assay on A498 renal, 126%. The growth with CCRF-CEM leukemia is 1.71% (active); in the assay on MOLT-4 leukemia, 5.33% (active).
Turning to `C#Cc1cccc(Oc2ccc(NC(=O)CCl)cc2)c1`, the growth with HCT-15 colon was -29.8% [8.25 µM] (active); with HT29 colon it was 34.5% [8.25 µM]; with SNB-75 CNS, 58.2% [8.25 µM]; with SNB-19 CNS, 54.2% [8.25 µM]; in the assay with U251 CNS it was 32.9% [8.25 µM]; in the assay on PC-3 prostate, 61.7% [8.25 µM]. Moreover, the growth was 6.75% [8.25 µM] (active) in the assay on SK-MEL-5 melanoma; 26% [8.25 µM] in the assay with UACC-62 melanoma; -27.1% [8.25 µM] (active) in the assay on LOX IMVI melanoma; 91.8% [8.25 µM] in the assay with SK-MEL-28 melanoma; 61.8% [8.25 µM] in the assay with SK-MEL-2 melanoma; 82.3% [8.25 µM] with EKVX NSCLC. In addition, the growth in the assay with SN12C renal is 37.6% [8.25 µM]; in the assay with UO-31 renal it was 52.8% [8.25 µM]; with TK-10 renal it was 93% [8.25 µM]; in the assay with ACHN renal it was 70.1% [8.25 µM]; with CAKI-1 renal it was 36.9% [8.25 µM]; in the assay on A498 renal, 102% [8.25 µM]. The growth in the assay with CCRF-CEM leukemia was 2.35% [8.25 µM] (active); in the assay on MOLT-4 leukemia, 0.835% [8.25 µM] (active).
As for `COC(=O)c1c2c(n3ccc(C)cc13)C(=O)c1ccccc1C2=O`, the growth with HCT-15 colon is 53.6%; in the assay on HT29 colon, 61.5%; in the assay on SNB-75 CNS, 109%; in the assay with SNB-19 CNS it was 78.3%; in the assay on U251 CNS it was 77.3%; in the assay with PC-3 prostate, 48.9%. The growth in the assay with SK-MEL-5 melanoma was 28.5%; with UACC-62 melanoma, 78.3%; with LOX IMVI melanoma, 58.3%; in the assay on SK-MEL-28 melanoma, 99.4%; with SK-MEL-2 melanoma it was 71.6%; in the assay with EKVX NSCLC, 76.3%. Further, the growth is 75.9% in the assay with SN12C renal; 41% with UO-31 renal; 85.8% in the assay on TK-10 renal; 56.3% with ACHN renal; 59.2% in the assay on CAKI-1 renal; 78.3% in the assay on A498 renal. Further, the growth was 46.8% with CCRF-CEM leukemia and 51.4% with MOLT-4 leukemia.
Turning to `O=C(CSc1nc2ccc([N+](=O)[O-])cc2[nH]1)Nc1ccc(Br)cc1`, the growth is 56.1% with HCT-15 colon; 75.1% in the assay with HT29 colon; 61.6% in the assay on SNB-75 CNS; 65.6% in the assay on SNB-19 CNS; 36.3% in the assay with U251 CNS; 44.1% with PC-3 prostate. The growth was 26.3% with SK-MEL-5 melanoma; 20.8% in the assay with UACC-62 melanoma; 63.5% with LOX IMVI melanoma; 54.5% in the assay with SK-MEL-28 melanoma; 42.2% in the assay on SK-MEL-2 melanoma; 50% in the assay with EKVX NSCLC. For the same compound, the growth in the assay on SN12C renal was 46.1%; in the assay on UO-31 renal, 41%; with TK-10 renal, 94.5%; in the assay on ACHN renal, 52.6%; with CAKI-1 renal it was 39.6%; with A498 renal it was 30.9%. For the same compound, the growth in the assay with CCRF-CEM leukemia was 39.1%; in the assay on MOLT-4 leukemia it was 26.6%.
As for `O=C(CCl)Nc1ccc2c(Nc3cc(O)ccc3Cl)ncnc2c1`, the growth was -81.3% (active) with HCT-15 colon; -74.5% (active) in the assay with HT29 colon; -96.7% (active) in the assay on SNB-75 CNS; -61.9% (active) in the assay on SNB-19 CNS; -89.8% (active) with U251 CNS; -74.4% (active) in the assay with PC-3 prostate. In addition, the growth was -88.4% (active) in the assay on SK-MEL-5 melanoma; -68.7% (active) with UACC-62 melanoma; -81.6% (active) in the assay on LOX IMVI melanoma; -66.4% (active) in the assay with SK-MEL-28 melanoma; -76.5% (active) in the assay with SK-MEL-2 melanoma; -53.8% (active) with EKVX NSCLC. For the same compound, the growth in the assay on SN12C renal was -83.4% (active); in the assay with UO-31 renal, -92.9% (active); in the assay on TK-10 renal it was -66.9% (active); with ACHN renal, -98.3% (active); with CAKI-1 renal it was -86.1% (active); in the assay on A498 renal, 56.2%. Further, the growth in the assay on CCRF-CEM leukemia was -5.44% (active); in the assay on MOLT-4 leukemia it was -24.4% (active).
With `O=C(CSc1nc2ccc([N+](=O)[O-])cc2[nH]1)Nc1cccc([N+](=O)[O-])c1`, the growth in the assay on HCT-15 colon was 54.4%; in the assay on HT29 colon, 57.6%; with SNB-75 CNS, 49.5%; in the assay with SNB-19 CNS, 64.2%; in the assay on U251 CNS it was 41.5%; in the assay with PC-3 prostate it was 44.8%. The growth with SK-MEL-5 melanoma was 19.7%; with UACC-62 melanoma, 21.1%; in the assay on LOX IMVI melanoma, 57.8%; in the assay with SK-MEL-28 melanoma it was 55.7%; in the assay with SK-MEL-2 melanoma, 49.2%; in the assay with EKVX NSCLC, 48.8%. For the same compound, the growth in the assay with SN12C renal is 49.6%; with UO-31 renal it was 33.4%; with TK-10 renal, 69.5%; with ACHN renal, 62.5%; in the assay on CAKI-1 renal, 41.2%; in the assay with A498 renal, 31.7%. For the same compound, the growth is 40.8% in the assay on CCRF-CEM leukemia and 43.6% in the assay with MOLT-4 leukemia.
In the case of `O=C1N[C@@H]2[C@@H](O)[C@@H](O)[C@H](O)C[C@H]2c2cc3c(c(O)c21)OCCO3`, the growth in the assay on HCT-15 colon was -11.9% (active); with HT29 colon it was -14.5% (active); in the assay on SNB-75 CNS, -4.29% (active); in the assay with SNB-19 CNS it was -10.4% (active); in the assay with U251 CNS it was -14.9% (active); with PC-3 prostate it was -9.66% (active). Also, the growth is -52.1% (active) in the assay on SK-MEL-5 melanoma; -13.3% (active) with UACC-62 melanoma; -41.1% (active) in the assay with LOX IMVI melanoma; -16.4% (active) with SK-MEL-28 melanoma; -48.7% (active) in the assay on SK-MEL-2 melanoma; -14.3% (active) in the assay with EKVX NSCLC. The growth in the assay with SN12C renal is -9.95% (active); in the assay with UO-31 renal, -19.7% (active); with TK-10 renal, -11.9% (active); in the assay on ACHN renal, -14.5% (active); with CAKI-1 renal it was 4.9% (active); in the assay with A498 renal, -29.7% (active). Further, the growth was -6.07% (active) with CCRF-CEM leukemia and -0.799% (active) in the assay on MOLT-4 leukemia.
On to `Cc1cc2nc3c4ccccc4n(CCN(C)C)c3nc2cc1C`, for which the growth in the assay with HCT-15 colon was -3.11% (active); with HT29 colon it was 8.23% (active); with SNB-75 CNS, 4.8% (active); in the assay on SNB-19 CNS, 26%; with U251 CNS it was 15.7%; in the assay with PC-3 prostate, 12.9%. For the same compound, the growth in the assay with SK-MEL-5 melanoma was 6.22% (active); in the assay with UACC-62 melanoma, 36.2%; in the assay on LOX IMVI melanoma, -63.2% (active); in the assay with SK-MEL-28 melanoma it was 20.1%; with SK-MEL-2 melanoma it was 11%; in the assay on EKVX NSCLC, 18.1%. For the same compound, the growth was 16.9% in the assay with SN12C renal; -12% (active) with UO-31 renal; 26.7% in the assay on TK-10 renal; -26.5% (active) with ACHN renal; -3.55% (active) with CAKI-1 renal; -15.2% (active) with A498 renal. The results for the growth in the assay on CCRF-CEM leukemia and in the assay on MOLT-4 leukemia were 10.3% and 4.73% (active), respectively.
